Assay results taken from PubChem BioAssay (NCATS).
The source made the active and inactive calls. Calls follow the shape of the dose curve; as a rule, active = well fitted curve in the direction sought with a large enough effect; inactive = no such curve, though single readings can be large or run the other way.

Test: qHTS for small molecule inhibitors of Yes1 kinase: Counter Assay (AID 686950);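 also: no kinase present so only ADP-Glo detection of a fixed ADP amount is tested; luminescence from ADP-Glo reporting ADP in a fixed ATP and ADP mixture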
Conditions: series mostly up to 76.9 µM
Source text: The Src family of non-receptor protein tyrosine kinases contains nine members, including Yes1, Src, Fyn, Lyn, and […]. These kinases have important roles in a variety of cellular functions, such as cell proliferation, survival, and differentiation. Src, the most well characterized member of this family, has been previously identified as a proto-oncogene. […] In melanoma, it has been shown that Yes1, and not other family members, such as Src, is functionally involved in the malignant phenotype. Additionally, a recent study examining the downregulation of Yes1 by shRNA found significant effects on cell survival/growth for basal-like and Her2-positive breast cancers. Despite the potential for Yes1 to be a target for the above-described cancers, there are very few reports on the identification of potent and selective inhibitors of Yes1 kinase. Antagonists of Yes1 would further elucidate Yes1 biology and help to confirm whether Yes1 is a viable target for therapeutic intervention in a variety of cancers.
A compound that inhibits Yes1 could be important for the treatment of various cancers in which Yes1 is highly expressed and can also be used as a tool compound to help further elucidate Yes1 biology. To that end, we have developed a sensitive HTS biochemical assay for Yes1 activity. This assay was screened against several small compound libraries to look for modulators of activity. The cherrypicked compounds were screened against this counter assay, which evaluates whether the compounds have any effect on the ADP-Glo detection kit. Compounds that show inhibition in this assay have interference with the detection system. Inactivity is the desired output for this assay.
NIH Molecular Libraries Probe Production Centers Network [MLPCN]
NIH Chemical Genomics Center [NCGC]
Two microliter of buffer (columns 1-48) are dispensed into Greiner, white solid-bottom 1536-well assay plates. Compounds (23 nL) are then transferred via Kalypsys pin tool equipped with 1536-pin array (10 nL slotted pins, V&P Scientific, San Diego, CA). The library compounds are in columns 5-48 and columns 1-4 serve as controls with DMSO. Following addition of compound and a 20 minute incubation, 1 uL of substrate/product mix (ATP and ADP from Sigma-Aldrich, St. Louis, MO) is added to columns 1, 2, 5-48 and 1 uL of substrate (ATP) is added to columns 3-4, and the plate is incubated for 60 minutes at room temperature. The amount of ADP is then quantified by the ADP-Glo Kit (Promega, Madison, WI). First, 2 uL of the first kit reagent is added, and the reaction is incubated for 45 minutes; then, 4 uL of the second kit reagent are added and the reaction is incubated for 30 minutes at which time the luminescence is read on a Viewlux plate reader (Perkin-Elmer, Waltham, MA). The final concentration of reagents in the reaction are 0.08 mM ATP and 0.02 mM ADP (or 0.1 mM ATP in the no ADP control columns), 100 uM EGTA, 10 mM MgCl2, 50 mM Tris pH 7.5, 1 mM DTT, 150 mM NaCl, 0.01% Brij-35, and 5% glycerol. Data are normalized to DMSO-treated control columns with ATP and […] (maximum signal) and with just ATP (minimum signal).
For `Cc1cc(O)cc(C)c1C=Cc1cncc(C(=O)N(C)C)c1`, the outcome was “inactive”.
With `Fc1ccc(-c2nn3ccccc3c2-c2ccncc2)cc1` the outcome was “inactive”.
For `COc1ccc(-c2nn3ncccc3c2-c2ccnc(Nc3ccc(Cl)c(C(F)(F)F)c3)n2)cc1`, the outcome was “inactive”.
In the case of `Cc1ccc(C(=O)NC(C)C)cc1-c1ccc(C(=O)NCC2CC2)cc1`, the outcome is reported as “inactive”.
With `CN1CCC(n2cnc(-c3ccc(F)cc3)c2-c2ccnc(N)n2)CC1` the outcome was “inactive”.
In the case of `Fc1ccc(-c2ncn(C3CCNCC3)c2-c2ccnc(Oc3ccc4c(c3)OCO4)n2)cc1`, the outcome is reported as “inactive”.
For `CC(C)c1ccc(-c2cc(-c3cn[nH]c3-c3ccccn3)ccn2)cc1`, the outcome was “inactive”.
With `CCOc1nccc2c1nc(-c1nonc1N)n2CC` the outcome was “inactive”.
For `O=C(Nc1n[nH]c2cc(-c3ccccc3)ccc12)C1CC1`, the outcome was “inactive”.
With `CNC(=O)c1ncccc1Nc1nc(Nc2cc3c(cc2OC)CCCN3C(=O)CN(C)C)nc2[nH]ccc12` the outcome was “inactive”.
In the case of `N#Cc1cccc(Nc2nccc(-c3cnn4ncccc34)n2)c1`, the outcome is reported as “inactive”.
In the case of `CC1=C(C(=O)Nc2ccc3[nH]ncc3c2)C(c2ccc(Cl)c(Cl)c2)CC(=O)N1` (stereo not given), the outcome is reported as “inactive”.
For `CN1CCC(n2cnc(-c3ccc(F)cc3)c2-c2ccnc(NCCO)n2)CC1`, the outcome was “inactive”.
In the case of `CC(Oc1cc(-n2cnc3ccc(OCC4CCN(C)CC4)cc32)sc1C(N)=O)c1ccccc1C(F)(F)F` (stereo not given), the outcome is reported as “inactive”.
With `OCCCNc1nccc(-c2c(-c3ccc(F)cc3)nn3cc(C(F)(F)F)ccc23)n1` the outcome was “inactive”.
For `COc1cc(C=NNc2ncnc3[nH]ncc23)ccc1O`, the outcome was “inactive”.
In the case of `CN(C)CCCNc1nccc(-c2c(-c3ccc(F)cc3)nn3cc(C(F)(F)F)ccc23)n1`, the outcome is reported as “inactive”.
With `CN(C)c1ccc2[nH]c(O)c(C=Nc3ccc(S(N)(=O)=O)cc3)c2c1` the outcome was “inactive”.
For `Cc1cc(O)cc(C)c1C=Cc1cncc(-c2nn[nH]n2)c1`, the outcome was “inactive”.
In the case of `COc1ccc2ncn(-c3cc(OC(C)c4ccccc4Cl)c(C(N)=O)s3)c2c1` (stereo not given), the outcome is reported as “inactive”.
For `CCN(CC)S(=O)(=O)c1ccc(OC)c(Nc2ncc(-c3ccccc3)o2)c1`, the outcome was “inactive”.
With `N#Cc1cccc(Nc2ncc(-c3ccccc3)o2)c1` the outcome was “inactive”.
For `O=C1NC(=O)C(c2cccc(Cl)c2)=C1Nc1ccc(O)c(Cl)c1`, the outcome was “inactive”.
With `COc1cc(Nc2ncc3c(C)nc(-c4cccc(Oc5ccccc5)c4)n3n2)cc(OC)c1OC` the outcome was “inactive”.
With `Fc1ccc(-c2ncn(C3CCNCC3)c2-c2ccnc(Oc3ccc(F)c(F)c3)n2)cc1` the outcome was “inactive”.
In the case of `N#Cc1c(NC(=O)c2ccc(F)cc2)sc2c1CCCC2`, the outcome is reported as “inactive”.
In the case of `CCn1c(-c2nonc2N)nc2c(C#CC(C)(C)O)nc(CN3CCCC3)cc21`, the outcome is reported as “inactive”.
For `CCn1c(-c2nonc2N)nc2c(C#CC(C)(C)O)nc(OCCNC)cc21`, the outcome was “inactive”.
In the case of `N#Cc1ccc2c(-c3ccnc(NC4CC4)n3)c(-c3ccc(F)cc3)nn2c1`, the outcome is reported as “inactive”.
For `CN1CCC(C(=O)Nc2n[nH]c3nc(-c4ccc(O)cc4)c(Br)cc23)CC1`, the outcome was “inactive”.
For `COc1ccc(Nc2ncc(-c3ccccc3)o2)cc1OC`, the outcome was “inactive”.
For `CC(Oc1cc(-n2cnc3ccc(OCC4CCN(C)CC4)cc32)sc1C(N)=O)c1ccccc1Cl` (stereo not given), the outcome was “inactive”.
With `COc1cccc(COc2cc(-n3cnc4ccccc43)sc2C(N)=O)c1` the outcome was “inactive”.
With `COc1ccc(-c2cc3c(N)ncnc3o2)cc1` the outcome was “inactive”.
For `CS(=O)(=O)CCNCc1ccc(-c2ccc3ncnc(Nc4ccc(OCc5ccccc5)c(C(F)(F)F)c4)c3c2)o1`, the outcome was “inactive”.
For `Cc1ccc(C(=O)NC2CC2)cc1-c1ccc2[nH]ncc2c1`, the outcome was “inactive”.
For `COC(=O)c1ccc2c(c1)/C(=C/c1cc(Br)c(O)c(Br)c1)C(=O)N2`, the outcome was “inactive”.
With `Nc1nc(-c2cccc(Cl)c2)c(-c2ccc3ncccc3n2)s1` the outcome was “inactive”.
For `CCn1c(-c2nonc2N)nc2cncc(C(=O)N3CCC(N)C3)c21` (stereo not given), the outcome was “inactive”.
In the case of `COc1ccc2c(-c3ccnc(Nc4cccc(OC(F)(F)F)c4)n3)cnn2n1`, the outcome is reported as “inactive”.
